Laboratory results published in PubChem BioAssay (NCATS).
Results filed as inconclusive are left out. Where a call stands in place of a potency, no number is given. Calls of active or inactive are those of the source. Calls follow the shape of the dose curve; as a rule, active = well fitted curve in the direction sought with a large enough effect; inconclusive = small, poorly fitted or top-dose-only effect, or another doubt; inactive = no such curve, though single readings can be large; an effect the other way counts as inactive or inconclusive.

What was measured:
[1] = qHTS to identify inhibitors of the type 1 interferon - major histocompatibility complex class I in skeletal muscle: primary screen against the NCATS LOPAC collection (AID 1347405);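 also: lytic HiBiT luminescence reporting HLA-B protein level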
How it was run: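 HLA-B HiBiT myoblasts, IFN-b 4 ng/ml, dexamethasone-free medium; compounds 7-pt 1:4.3 titration, top 46 uM final; 24 h at 37 C; Nano-Glo HiBiT lytic reagent, 10 min RT, luminescence.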

[2] = qHTS to identify inhibitors of the type 1 interferon - major histocompatibility complex class I in skeletal muscle: primary screen against the NCATS Pharmaceutical Collection (AID 1347407);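 also: luminescence of HiBiT knocked into endogenous HLA-B as interferon-induced MHC class I level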
How it was run: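 Immortalized human myoblasts (C25cl48) with HiBiT knocked into endogenous HLA-B*08:01 were stimulated with 4 ng/ml IFN-beta and treated with compounds (8-point, 1:5, top 46 uM final) for 24 h at 37 C; HiBiT lytic luminescence read.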

[3] = qHTS for inhibitors of adenylyl cyclases using a fission yeast platform: a pilot screen against the NCATS LOPAC library (AID 1347410)
How it was run: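 S. pombe CHP2027 (AC9-GNAS-PDE4D2) carrying a PKA-repressed fbp1-GFP reporter was exposed to LOPAC compounds (final up to 57 µM) for 18 h at 30C in the dark, in EMM with histidine, lysine and uracil; GFP gain-of-signal read by laser scanning cytometry.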

[4] = qHTS to identify inhibitors of the type 1 interferon - major histocompatibility complex class I in skeletal muscle: primary screen against the NCATS Mechanism Interrogation Plate v5.0 (MIPE) Libary (AID 1347411); also: nearly all actives have a fitted effect of over 65% in size; also: potency is read from the fitted curve at half-maximal effect
How it was run: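 HLA-B HiBit myoblasts, dexamethasone-free medium + 4 ng/ml IFN-b, 24 h compound, 11-pt 1:3 from 46 uM final. Readout: Nano-Glo HiBiT lytic luminescence after 10 min lysis, RT.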

[5] = target: Protein phosphatase 1D (Homo sapiens) (UniProt O15297); assay: RapidFire Mass Spectrometry qHTS Assay for Modulators of WT P53-Induced Phosphatase 1 (WIP1) (AID 1347424);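 also: amount of dephosphorylated VEPPL-S-QETFS peptide product formed by WIP1; series mostly up to about 63 µM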
Sequence of Protein phosphatase 1D (Homo sapiens) (O15297 whole entry, looked up): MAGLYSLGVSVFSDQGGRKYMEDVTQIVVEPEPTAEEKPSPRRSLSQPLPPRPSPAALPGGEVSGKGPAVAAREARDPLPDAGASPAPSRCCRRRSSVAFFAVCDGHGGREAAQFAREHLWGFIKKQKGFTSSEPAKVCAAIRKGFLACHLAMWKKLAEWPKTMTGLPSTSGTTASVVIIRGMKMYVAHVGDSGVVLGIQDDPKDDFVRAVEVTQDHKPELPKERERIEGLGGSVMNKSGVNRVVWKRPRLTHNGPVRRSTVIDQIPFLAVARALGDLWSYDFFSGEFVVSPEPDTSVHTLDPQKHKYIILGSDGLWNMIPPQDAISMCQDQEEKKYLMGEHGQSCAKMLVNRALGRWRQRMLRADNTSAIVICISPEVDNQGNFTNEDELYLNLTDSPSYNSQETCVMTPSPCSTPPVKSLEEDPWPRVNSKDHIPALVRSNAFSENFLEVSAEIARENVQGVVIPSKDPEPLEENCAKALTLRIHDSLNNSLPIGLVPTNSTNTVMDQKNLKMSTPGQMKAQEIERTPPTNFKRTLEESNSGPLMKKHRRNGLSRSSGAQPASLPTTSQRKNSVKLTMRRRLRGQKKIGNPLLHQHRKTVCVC
How it was run: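 Mass-spectrometric measurement of dephosphorylated peptide after a 5 min room-temperature reaction of 10 nM WIP1 with 2 uM phosphopeptide, following 1 h compound preincubation in 30 mM MgCl2 buffer.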

[6] = target: Protein phosphatase 1D (Homo sapiens) (UniProt O15297); assay: Rhodamine-PBP qHTS Assay for Modulators of WT P53-Induced Phosphatase 1 (WIP1) (AID 1347425)
How it was run: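 Steps: enzyme with Rh-PBP sensor and compounds, room-temperature incubation of 1 hr, baseline read, addition of VEPPL-pS-QETFS (10 uM final), kinetic fluorescence reads at 525/598 nm. Activity equals final minus baseline signal.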

Compound | Potency [1] | Potency [2] | outcome [3] | Potency [4] | Potency [5] | outcome [6]
NC(=O)NO | inactive | inactive | inactive | inactive | inactive | inactive
N[C@@H](Cc1c[nH]c2ccc(O)cc12)C(=O)O | inactive | inactive | inactive | inactive |  | inactive
Clc1ccccc1C(c1ccccc1)(c1ccccc1)n1ccnc1 |  |  |  |  |  | inactive
Cn1c(=O)c2[nH]cnc2n(C)c1=O |  |  |  |  | inactive | inactive
CN(CCOc1ccc(NS(C)(=O)=O)cc1)CCc1ccc(NS(C)(=O)=O)cc1 |  |  |  |  |  | inactive
OCCN1CCN(CCCN2c3ccccc3Sc3ccc(C(F)(F)F)cc32)CC1 |  | inactive | inactive |  | inactive | inactive
Clc1ccc(C(c2ccccc2Cl)C(Cl)Cl)cc1 (stereo not given) | inactive | inactive |  |  |  | inactive
CC(C)Cc1ccc(C(C)C(=O)O)cc1 (stereo not given) |  |  | inactive |  |  | inactive
CCC1(c2ccccc2)C(=O)NCNC1=O |  |  |  |  | inactive | inactive
Cc1cn([C@H]2C[C@H](N=[N+]=[N-])[C@@H](CO)O2)c(=O)[nH]c1=O |  |  |  |  | inactive | inactive
CC(=O)OCC(CCn1cnc2cnc(N)nc21)COC(C)=O | inactive |  |  | inactive | inactive | inactive
O=c1c(O)c(-c2ccc(O)c(O)c2)oc2cc(O)cc(O)c12 |  | inactive | inactive | inactive | inactive | 
CC(COc1ccccc1)N(CCCl)Cc1ccccc1 (stereo not given) |  | inactive |  | inactive | inactive | inactive
CC1(C)O[C@H]2CC(=O)OC[C@]23[C@H]2CC[C@@]4(C)[C@H](c5ccoc5)OC(=O)[C@H]5O[C@]54[C@]2(C)C(=O)C[C@@H]13 |  | inactive |  |  |  | inactive
CS(=O)(=O)CCNCc1ccc(-c2ccc3ncnc(Nc4ccc(OCc5cccc(F)c5)c(Cl)c4)c3c2)o1 |  |  |  | 33 µM (active) | inactive | inactive
